# Laboratory results from PubChem BioAssay (NCI).
# Values joined by “and” are separate entries in the source; they are usually repeats but may differ in a detail not shown here. Equal values may be shown once. Compounds without any hit were thinned out: in the full panel of roughly 79,000, 15% have a hit. Unmarked numbers belong to inactive results. Active and inactive are the calls of the source. Rule as the data show it: active = growth inhibition above about 70%; inactive = the rest.
# Key:
# [1] = NCI Yeast Anticancer Drug Screen. Data for the rad52 strain (AID 147);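 also: 0% = growth of vehicle-treated control cultures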; conditions: S. cerevisiae rad52 mutant growth inhibition, stronger effect = higher value
# Method in brief: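 Screen used a yeast mutant impaired in DNA repair. After compound exposure, growth was measured. Values reflect inhibition compared with vehicle-treated cells.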
# [2] = NCI Yeast Anticancer Drug Screen. Data for the wt1 strain (AID 149);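 also: 0% = growth of vehicle-treated wt1 cultures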; conditions: S. cerevisiae wt1 strain (SPY 50644) growth inhibition, stronger effect = higher value
# Method in brief: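 Vehicle-normalised growth inhibition; strain wt1; compound exposure.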
# [3] = NCI Yeast Anticancer Drug Screen. Data for the rad50EPP+ strain (AID 151);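 also: 0% = growth of vehicle-treated control cultures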; conditions: S. cerevisiae rad50 mutant strain, stronger effect = higher value
# Method in brief: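 Exposing the rad50EPP+ strain to each compound, growth was compared with vehicle-only cultures to give inhibition.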
# [4] = NCI Yeast Anticancer Drug Screen. Data for the mgt1 strain (AID 153); conditions: S. cerevisiae mgt1 mutant growth inhibition, stronger effect = higher value
# Method in brief: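 Genetically defined yeast (mgt1) treated with compound; inhibition of growth expressed against vehicle-treated controls.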
# [5] = NCI Yeast Anticancer Drug Screen. Data for the rad50 strain (AID 155);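 also: 0% = growth of vehicle-only cultures of the same strain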; conditions: S. cerevisiae rad50 strain growth inhibition, stronger effect = higher value
# Method in brief: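 A DNA repair-deficient yeast mutant serves as the test organism; compound-induced growth inhibition is calculated against vehicle-treated cells.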
# [6] = NCI Yeast Anticancer Drug Screen. Data for the mec2-1 strain (AID 157); conditions: S. cerevisiae mec2-1 strain, stronger effect = higher value
# Method in brief: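 Readout is yeast growth inhibition, normalised to vehicle-treated controls, in the mec2-1 strain exposed to compound.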
# [7] = NCI Yeast Anticancer Drug Screen. Data for the rad14 strain (AID 159);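 also: 0% = growth of vehicle-treated control cultures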; conditions: S. cerevisiae rad14 strain growth inhibition, stronger effect = higher value
# Method in brief: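 Vehicle-treated cultures served as the baseline for growth inhibition of a DNA repair-mutant yeast strain exposed to each compound.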
# [8] = NCI Yeast Anticancer Drug Screen. Data for the sgs1 mgt1 strain (AID 161);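 also: 0% = growth of cultures given vehicle only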; conditions: S. cerevisiae sgs1 mgt1 strain, stronger effect = higher value
# Method in brief: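 Percent growth inhibition was derived by comparing compound-exposed mutant yeast with vehicle-exposed cultures. The strain carries alterations in DNA damage repair.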
# [9] = NCI Yeast Anticancer Drug Screen. Data for the CLN2oe strain (AID 163);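 also: 0% = growth of vehicle-only control cultures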; conditions: S. cerevisiae CLN2oe strain, stronger effect = higher value
# Method in brief: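 Values reflect how much compound exposure reduced yeast growth, referenced to vehicle-exposed cells. Assay organism is a strain with a defined genetic change affecting cell-cycle control.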
# [10] = NCI Yeast Anticancer Drug Screen. Data for the cln2 rad14 strain (AID 165);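 also: 0% = growth equal to vehicle treated cultures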; conditions: S. cerevisiae cln2 rad14 strain, stronger effect = higher value
# Method in brief: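 Relative to vehicle controls, growth inhibition of compound-treated cln2 rad14 yeast was recorded.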
# [11] = NCI Yeast Anticancer Drug Screen. Data for the bub3 strain (AID 167); conditions: S. cerevisiae bub3 mutant strain, stronger effect = higher value
# Method in brief: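 Inhibition values come from growth of compound-treated mutant yeast normalised to vehicle-treated controls.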
# [12] = NCI Yeast Anticancer Drug Screen. Data for the wt2 strain (AID 169);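 also: 0% = growth of vehicle-treated yeast cultures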; conditions: S. cerevisiae wt2 strain growth inhibition, stronger effect = higher value
# Method in brief: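 Values express reduction in yeast growth under compound treatment, referenced to vehicle-treated cells.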
# [13] = NCI Yeast Anticancer Drug Screen. Data for the mlh1 strain (AID 171);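 also: 0% = growth of vehicle-treated control cultures of the same strain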; conditions: S. cerevisiae mlh1 strain growth inhibition, stronger effect = higher value
# Method in brief: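 Steps: expose the defined-mutant yeast strain to compound; expose a parallel culture to vehicle; measure growth; express compound effect as inhibition relative to the vehicle culture.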
# [14] = NCI Yeast Anticancer Drug Screen. Data for the sgs1 strain (AID 173);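 also: 0% = growth of vehicle-only control cultures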; conditions: S. cerevisiae sgs1 mutant, stronger effect = higher value
# Method in brief: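 Treat defined-mutant yeast with compound; measure growth; calculate inhibition relative to vehicle-treated cells.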
# [15] = NCI Yeast Anticancer Drug Screen. Data for the mlh1 rad18 strain (AID 175); conditions: S. cerevisiae mlh1 rad18 strain growth inhibition, stronger effect = higher value
# Method in brief: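 Test agents were incubated with a yeast strain of defined genotype (DNA damage repair defect). Inhibition of growth was derived by comparison with vehicle-exposed cultures.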
# [16] = NCI Yeast Anticancer Drug Screen. Data for the rad18 strain (AID 177); conditions: S. cerevisiae rad18 mutant growth inhibition, stronger effect = higher value
# Method in brief: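 A genetically defined yeast mutant impaired in DNA damage repair was treated with test compounds, then its growth was measured against cultures receiving vehicle alone.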
# [17] = at 5.0 µM (retest, dose inferred, filed as 0.5)
# [18] = at 50.0 µM (retest, dose inferred, filed as 5.0)
smiles,measurement,setting,value
CN(C)CCSC1=Nc2ccc(Cl)cc2C(c2ccccc2Cl)=NC1,growth inhibition,[1]; at 1.2 µM,-1%
same,growth inhibition,[1]; at 3.7 µM,-8%
same,growth inhibition,[1]; at 11.0 µM,3%
same,growth inhibition,[1]; at 33.0 µM,4%
same,growth inhibition,[1]; at 100.0 µM,51%
same,growth inhibition,[2]; at 1.2 µM,-1%
same,growth inhibition,[2]; at 3.7 µM,-1%
same,growth inhibition,[2]; at 11.0 µM,0%
same,growth inhibition,[2]; at 33.0 µM,2%
same,growth inhibition,[2]; at 100.0 µM,-1%
same,growth inhibition,[3]; at 1.2 µM,-3%
same,growth inhibition,[3]; at 3.7 µM,-2%
same,growth inhibition,[3]; at 11.0 µM,-2%
same,growth inhibition,[3]; at 33.0 µM,-3%
same,growth inhibition,[3]; at 100.0 µM,0%
same,growth inhibition,[4]; at 1.2 µM,-2%
same,growth inhibition,[4]; at 3.7 µM,-1%
same,growth inhibition,[4]; at 11.0 µM,0%
same,growth inhibition,[4]; at 33.0 µM,6%
same,growth inhibition,[4]; at 100.0 µM,66%
same,growth inhibition,[5]; at 1.2 µM,-1%
same,growth inhibition,[5]; at 3.7 µM,2%
same,growth inhibition,[5]; [17],12%
same,growth inhibition,[5]; at 11.0 µM,2%
same,growth inhibition,[5]; at 33.0 µM,8%
same,growth inhibition,[5]; [18],47%
same,growth inhibition,[5]; at 50.0 µM,61.8% and 39.5%
same,growth inhibition,[5]; at 100.0 µM,51%
same,growth inhibition,[6]; at 1.2 µM,-2%
same,growth inhibition,[6]; at 3.7 µM,-2%
same,growth inhibition,[6]; [17],3%
same,growth inhibition,[6]; at 11.0 µM,0%
same,growth inhibition,[6]; at 33.0 µM,9%
same,growth inhibition,[6]; [18],12%
same,growth inhibition,[6]; at 50.0 µM,-4.25% and -24.8%
same,growth inhibition,[6]; at 100.0 µM,33%
same,growth inhibition,[7]; at 1.2 µM,0%
same,growth inhibition,[7]; at 3.7 µM,4%
same,growth inhibition,[7]; at 11.0 µM,17%
same,growth inhibition,[7]; at 33.0 µM,45%
same,growth inhibition,[7]; at 100.0 µM,75% (active)
same,growth inhibition,[8]; [17],11%
same,growth inhibition,[8]; [18],47%
same,growth inhibition,[8]; at 50.0 µM,50% and 24.2%
same,growth inhibition,[9]; at 1.2 µM,-1%
same,growth inhibition,[9]; at 3.7 µM,-1%
same,growth inhibition,[9]; at 11.0 µM,4%
same,growth inhibition,[9]; at 33.0 µM,15%
same,growth inhibition,[9]; at 100.0 µM,24%
same,growth inhibition,[10]; [17],4%
same,growth inhibition,[10]; [18],8%
same,growth inhibition,[10]; at 50.0 µM,15.7% and -4.25%
same,growth inhibition,[11]; at 1.2 µM,-1%
same,growth inhibition,[11]; at 3.7 µM,-3%
same,growth inhibition,[11]; [17],0%
same,growth inhibition,[11]; at 11.0 µM,-3%
same,growth inhibition,[11]; at 33.0 µM,9%
same,growth inhibition,[11]; [18],52%
same,growth inhibition,[11]; at 50.0 µM,61.9% and 10.9%
same,growth inhibition,[11]; at 100.0 µM,50%
same,growth inhibition,[12]; at 1.2 µM,-3%
same,growth inhibition,[12]; at 3.7 µM,-3%
same,growth inhibition,[12]; at 11.0 µM,-8%
same,growth inhibition,[12]; at 33.0 µM,-6%
same,growth inhibition,[12]; at 100.0 µM,63%
same,growth inhibition,[13]; at 1.2 µM,-1%
same,growth inhibition,[13]; at 3.7 µM,-4%
same,growth inhibition,[13]; at 11.0 µM,-1%
same,growth inhibition,[13]; at 33.0 µM,-27%
same,growth inhibition,[13]; at 100.0 µM,64%
same,growth inhibition,[14]; at 1.2 µM,-2%
same,growth inhibition,[14]; at 3.7 µM,-1%
same,growth inhibition,[14]; at 11.0 µM,0%
same,growth inhibition,[14]; at 33.0 µM,16%
same,growth inhibition,[14]; at 100.0 µM,70% (active)
same,growth inhibition,[15]; [17],4%
same,growth inhibition,[15]; [18],28%
same,growth inhibition,[15]; at 50.0 µM,40.2% and 7.1%
same,growth inhibition,[16]; at 1.2 µM,-2%
same,growth inhibition,[16]; at 3.7 µM,-1%
same,growth inhibition,[16]; at 11.0 µM,6%
same,growth inhibition,[16]; at 33.0 µM,15%
same,growth inhibition,[16]; at 100.0 µM,47%
CCOP(=O)(CC(C)P(=O)(OCC)OCC)OCC.C[CH2][Sn]([Cl])([Cl])[CH2]C (stereo not drawn),growth inhibition,[1]; at 1.2 µM,-4%
same,growth inhibition,[1]; at 3.7 µM,-1%
same,growth inhibition,[1]; at 11.0 µM,19%
same,growth inhibition,[1]; at 33.0 µM,79% (active)
same,growth inhibition,[1]; at 100.0 µM,94% (active)
same,growth inhibition,[2]; at 1.2 µM,0%
same,growth inhibition,[2]; at 3.7 µM,3%
same,growth inhibition,[2]; at 11.0 µM,12%
same,growth inhibition,[2]; at 33.0 µM,76% (active)
same,growth inhibition,[2]; at 100.0 µM,93% (active)
same,growth inhibition,[3]; at 1.2 µM,-1%
same,growth inhibition,[3]; at 3.7 µM,1%
same,growth inhibition,[3]; at 11.0 µM,5%
same,growth inhibition,[3]; at 33.0 µM,4%
same,growth inhibition,[3]; at 100.0 µM,4%
same,growth inhibition,[4]; at 1.2 µM,-3%
same,growth inhibition,[4]; at 3.7 µM,-1%
same,growth inhibition,[4]; at 11.0 µM,4%
same,growth inhibition,[4]; at 33.0 µM,67%
same,growth inhibition,[4]; at 100.0 µM,95% (active)
same,growth inhibition,[5]; at 1.2 µM,-7%
same,growth inhibition,[5]; at 3.7 µM,-15%
same,growth inhibition,[5]; [17],16%
same,growth inhibition,[5]; at 11.0 µM,-2%
same,growth inhibition,[5]; at 33.0 µM,71% (active)
same,growth inhibition,[5]; [18],14%
same,growth inhibition,[5]; at 50.0 µM,82.7% (active)
same,growth inhibition,[5]; at 100.0 µM,92% (active)
same,growth inhibition,[6]; at 1.2 µM,1%
same,growth inhibition,[6]; at 3.7 µM,4%
same,growth inhibition,[6]; [17],1%
same,growth inhibition,[6]; at 11.0 µM,14%
same,growth inhibition,[6]; at 33.0 µM,69%
same,growth inhibition,[6]; [18],18%
same,growth inhibition,[6]; at 50.0 µM,85.4% (active)
same,growth inhibition,[6]; at 100.0 µM,93% (active)
same,growth inhibition,[7]; at 1.2 µM,-3%
same,growth inhibition,[7]; at 3.7 µM,1%
same,growth inhibition,[7]; at 11.0 µM,4%
same,growth inhibition,[7]; at 33.0 µM,19%
same,growth inhibition,[7]; at 100.0 µM,76% (active)
same,growth inhibition,[8]; [17],11%
same,growth inhibition,[8]; [18],4%
same,growth inhibition,[8]; at 50.0 µM,68.2%
same,growth inhibition,[9]; at 1.2 µM,-6%
same,growth inhibition,[9]; at 3.7 µM,-5%
same,growth inhibition,[9]; at 11.0 µM,7%
same,growth inhibition,[9]; at 33.0 µM,72% (active)
same,growth inhibition,[9]; at 100.0 µM,93% (active)
same,growth inhibition,[10]; [17],6%
same,growth inhibition,[10]; [18],52%
same,growth inhibition,[10]; at 50.0 µM,50.1%
same,growth inhibition,[11]; at 1.2 µM,-2%
same,growth inhibition,[11]; at 3.7 µM,1%
same,growth inhibition,[11]; [17],-9%
same,growth inhibition,[11]; at 11.0 µM,5%
same,growth inhibition,[11]; at 33.0 µM,55%
same,growth inhibition,[11]; [18],53%
same,growth inhibition,[11]; at 50.0 µM,84.1% (active)
same,growth inhibition,[11]; at 100.0 µM,91% (active)
